According to the supplement of paper PMC6555819:

Legend:
Assay in all cases: PBM binding z-score (relative to random genomic background probes); higher = stronger binding; sequences stand for … in GC…GCGATTGACAGCGTAGAATGAAGG
[1] = tested on: FXR:RXRa (NR concentration 270 nM, RXRa partner concentration 90 nM)
Method in brief: (§1)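 Probes were double-stranded and carried 34-nt variable regions with direct-repeat seeds, single-nucleotide variants, half-site ablations and random human genomic background sequences, printed on custom Agilent 4×180K protein-binding microarrays. Arrays were incubated 1 h with ligand-free nuclear receptor dimers in PBS pH 7.4, 2% milk, 0.02% Triton X-100, 1 mM DTT, 0.2 mg/mL BSA and 0.4 mg/ml salmon testes DNA. Antibodies against each partner (one per run) detected binding, and scanned fluorescence was regression-normalized. Binding z-scores use the random background probes as reference.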

[2] = tested on: LXRa:RXRa (NR concentration 270 nM, RXRa partner concentration 90 nM)
Method in brief: as §1

[3] = tested on: LXRa homodimer (NR concentration 270 nM)
Method in brief: as §1

[4] = tested on: LXRb:RXRa (NR concentration 270 nM, RXRa partner concentration 90 nM)
Method in brief: as §1

[5] = tested on: LXRb homodimer (NR concentration 270 nM)
Method in brief: as §1

[6] = tested on: PPARa:RXRa (NR concentration 270 nM, RXRa partner concentration 90 nM)
Method in brief: as §1

[7] = tested on: PPARg:RXRa (NR concentration 180 nM, RXRa partner concentration 90 nM)
Method in brief: as §1

[8] = tested on: PPARg:RXRa 270nM:90nM, anti-RXR (NR concentration 270 nM, RXRa partner concentration 90 nM)
Method in brief: as §1

[9] = tested on: PPARg:RXRa 30nM:10nM, anti-RXR (NR concentration 30 nM, RXRa partner concentration 10 nM)
Method in brief: as §1

[10] = tested on: PPARg:RXRa 90nM:30nM, anti-RXR (NR concentration 90 nM, RXRa partner concentration 30 nM)
Method in brief: as §1

[11] = tested on: PPARg:RXRa DBDmut IVT, anti-RXR (DBD mutation: RXRa K156A/R161A, NR concentration 270 nM, RXRa partner concentration 90 nM)
Method in brief: as §1

[12] = tested on: PPARg:RXRa IVT, anti-PPARg (NR concentration 270 nM, RXRa partner concentration 90 nM)
Method in brief: as §1

[13] = tested on: PPARg DBDmut:RXRa IVT, anti-PPARg (DBD mutation: PPARg1 K132A/R137A, NR concentration 270 nM, RXRa partner concentration 90 nM)
Method in brief: as §1

[14] = tested on: PPARg DBDmut IVT, anti-PPARg (DBD mutation: PPARg1 K132A/R137A, NR concentration 270 nM)
Method in brief: as §1

[15] = tested on: PPARg homodimer (NR concentration 180 nM)
Method in brief: as §1

[16] = tested on: PXR:RXRa (NR concentration 270 nM, RXRa partner concentration 90 nM)
Method in brief: as §1

[17] = tested on: PXR homodimer (NR concentration 270 nM)
Method in brief: as §1

[18] = tested on: RARa:RXR (NR concentration 270 nM, RXRa partner concentration 90 nM)
Method in brief: as §1

[19] = tested on: RARa homodimer (NR concentration 270 nM)
Method in brief: as §1

[20] = tested on: RARb:RXRa (NR concentration 270 nM, RXRa partner concentration 90 nM)
Method in brief: as §1

Sequence | PBM binding z-score [1] | PBM binding z-score [2] | PBM binding z-score [3] | PBM binding z-score [4] | PBM binding z-score [5] | PBM binding z-score [6] | PBM binding z-score [7] | PBM binding z-score [8] | PBM binding z-score [9] | PBM binding z-score [10] | PBM binding z-score [11] | PBM binding z-score [12] | PBM binding z-score [13] | PBM binding z-score [14] | PBM binding z-score [15] | PBM binding z-score [16] | PBM binding z-score [17] | PBM binding z-score [18] | PBM binding z-score [19] | PBM binding z-score [20]
TCTTATAGATCAAAGGTTAAGAAAGCCGAAGCCT | 2.06 | 2.39 | 0.368 | 2.31 | -0.12 | 4.55 | 7.79 | 7.92 | 7.61 | 9.15 | 2.07 | 3.14 | 0.659 | 0.755 | 2.4 | 2.41 | 0.154 | 3.82 | 0.262 | 2.06
GCTAGTTGGTCAGTAAAAGGTCACACCCCGGTCG | 2.85 | 4.02 | 4.42 | 3.74 | 0.781 | 4.19 | 2.69 | 4.11 | 2.14 | 3.78 | 0.618 | 2.91 | -0.641 | -0.291 | 3.31 | 4.6 | 0.747 | 5.06 | 0.952 | 4.21
CCTACTGGGCCATCGGGTCATTGATATCAACGTT | 1.37 | 1.03 | -0.0763 | 1.51 | -0.423 | 3.29 | 3.03 | 4.12 | 1.34 | 3.22 | 3.69 | 5 | 0.365 | -0.0654 | 1.81 | 1.9 | -0.0623 | 2.47 | -0.279 | 1.9
CCAGACAGGTGAGAAGGTAAGTCAGCCTCGATTA | 0.146 | 0.152 | -0.318 | 0.215 | -0.265 | 0.66 | 0.255 | 0.254 | -0.405 | -0.0734 | 0.908 | 0.37 | -1.11 | -0.901 | 0.826 | 0.0674 | 0.339 | 0.396 | 0.66 | 0.566
CCTTACGGGTCACGAGGTTATGGCACGACGAGCG | 6.57 | 4.39 | 0.195 | 3.8 | 0.148 | 5.94 | 7.08 | 6.31 | 3.46 | 5.31 | 3.69 | 5.37 | 1.26 | 0.892 | 2.01 | 4.16 | 0.0957 | 5.67 | 0.689 | 4.51
GCATATAGGTAATACAAGGTGAAGGTCCGATTGT | 0.87 | 1.46 | 0.0259 | 0.247 | -0.268 | 1.09 | 1.25 | 1.12 | 0.453 | 0.748 | 4.57 | 3.17 | 0.671 | 0.932 | 0.421 | 0.391 | 0.248 | 1.23 | 0.491 | 0.573
ATACCAAGGTGAGCGTGAGGTCGTTGATACTAAC | 1.64 | 1.3 | 0.0516 | 1.31 | -0.401 | 2.05 | 1.03 | 0.903 | 0.0304 | 0.391 | 1.54 | 2.2 | 0.262 | -0.46 | 0.827 | 3.26 | 0.571 | 2.34 | 0.154 | 1.97
